Pf gametocyte: P. falciparum stage V gametocyte viability inhibition | inhibition, % at 10.9 µM | AID 743093 | 150,000 compounds, 0.065% hits | P. falciparum stage V gametocytes, ATP luminescence, 24 h;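 active = inhibition above the mean plus 3 SD of compounds within the control limits, set per campaign, cut at about 38% in these data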;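 note: 0% = DMSO wells and 100% = medium only without gametocytes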
MEKK2mut PB1 HTS: signal of MEK5 binding to mutant human MEKK2 PB1 domain; bead flow cytometry, Alexa488-MEK5 binding to MEKK2 mutant; percent response, % at 10 µM; 290,000 compounds, 0.35% hits; in the data active = percent response above about 24%, passing the limit was not always enough
MEKK3 PB1 HTS: raises or lowers MEK5 binding to the human MEKK3 PB1 domain; Q99759; bead-based flow cytometry, Alexa488-MEK5 binding to MEKK3; actives lie on both sides; 0 = blocked by unlabeled MEK5, 100 = vehicle; binding response (% of control), % at 10 µM; 290,000 compounds, 1.4% hits; AID 1529;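 active = binding response more than 3 SD above or below the average of its plate-row segment, actives on both sides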;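 note: Alexa488 bead fluorescence after subtracting the streptavidin-only scavenger bead signal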
Target sequence (Q99759 whole entry, looked up, the tested form may be a part): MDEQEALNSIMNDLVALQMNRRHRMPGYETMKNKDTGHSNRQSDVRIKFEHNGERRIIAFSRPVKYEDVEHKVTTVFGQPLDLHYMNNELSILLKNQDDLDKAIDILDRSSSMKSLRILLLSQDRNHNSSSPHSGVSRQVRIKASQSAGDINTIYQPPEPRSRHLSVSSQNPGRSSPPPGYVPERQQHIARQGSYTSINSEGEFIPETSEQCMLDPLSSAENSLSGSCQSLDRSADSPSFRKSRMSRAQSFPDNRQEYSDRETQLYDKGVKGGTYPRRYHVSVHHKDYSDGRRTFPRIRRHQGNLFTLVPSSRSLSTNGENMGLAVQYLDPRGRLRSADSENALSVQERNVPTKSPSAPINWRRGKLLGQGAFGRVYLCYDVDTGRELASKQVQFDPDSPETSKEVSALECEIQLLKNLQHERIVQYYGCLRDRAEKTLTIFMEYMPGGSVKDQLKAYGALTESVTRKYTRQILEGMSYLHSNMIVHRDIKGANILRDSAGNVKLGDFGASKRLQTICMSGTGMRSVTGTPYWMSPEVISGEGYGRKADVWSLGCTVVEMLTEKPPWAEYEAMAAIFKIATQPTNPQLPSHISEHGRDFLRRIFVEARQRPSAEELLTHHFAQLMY
Arbovirus inh: antivirals against arbovirus infection; arbovirus infection cell-based antiviral screen; inhibition, % at 10 µM; 200,000 compounds, 0.37% hits; AID 1251; in the data active = inhibition above about 30%
MEKK2 WT-MEK5: raises or lowers MEK5 binding to wildtype human MEKK2 PB1 domain; Q9Y2U5; bead flow cytometry, Alexa488-MEK5 binding to MEKK2 WT; actives lie on both sides; binding response (% of control), % at 10 µM; 290,000 compounds, 1.1% hits; AID 1531; in the data active = binding response below about 67% or above about 130%
MEKK2wt confirm: raises or lowers MEK5 binding to wildtype human MEKK2, retest. shares compounds with MEKK3 PB1 HTS. bead flow cytometry, Alexa488-MEK5 binding to MEKK2 WT; actives lie on both sides. binding response (% of control), % at 10 µM. 5,900 compounds, 2.4% hits. AID 1892; in the data active = binding response below about 16% or above about 210%; inactive = in between
MEKK2mut confirm: signal of MEK5 binding to mutant human MEKK2, retest; bead flow cytometry, Alexa488-MEK5 binding to MEKK2 mutant; shares compounds with MEKK3 PB1 HTS; percent response, % at 10 µM; 5,900 compounds, 2% hits; AID 1893; in the data active = percent response mostly above about 71%, no sharp cut-off; inactive = mostly below about 38%;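 note: higher means compound restores mutant binding toward wildtype level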
MEKK3-MEK5 inh: confirmation of inhibitors of MEK5 binding to human MEKK3; shares compounds with MEKK3 PB1 HTS; bead flow cytometry, Alexa488-MEK5 binding to MEKK3; stronger effect = lower value; binding response (% of control), % at 10 µM; 5,900 compounds, 1.8% hits; AID 1894;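 active = binding response below 72% of control, or above a set upper limit, though filed actives all read lower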;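 note: 100% = DMSO only wells and 0% = binding blocked by excess unlabeled MEK5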
* hit, by the source's call; . = no result given; [ ] = remark or other dose. This is a sample that favours compounds with a hit; in the whole collection about 2.4% have one here.

SMILES	Pf gametocyte	MEKK2mut PB1 HTS	MEKK3 PB1 HTS	Arbovirus inh	MEKK2 WT-MEK5	MEKK2wt confirm	MEKK2mut confirm	MEKK3-MEK5 inh
CCN(CC)c1ccc(/C=N/N(c2ccccc2)c2ccccc2)c(O)c1	8	4	101	19	101	.	.	.
O=C(NCc1cccnc1)c1ccc([N+](=O)[O-])o1	-4	-10	98	-16	87	.	.	.
CCC1=C(OC(=O)N(CC)CC)N2C(=O)OC(=NCCc3c[nH]c4ccccc34)[C@]2(Cc2ccccc2)[C@H]2C1=CC[C@H]1C(=O)N(CC)C(=O)[C@H]12	.	3	104	.	99	.	.	.
Cc1cccc(NC(=O)COC(=O)c2cc(C)oc2C)c1	8	4	129*	-3	114	105	2	103
CC(C)NC(=O)CC1C(=O)NCCN1CC(c1ccccc1)c1ccccc1 (centres undefined)	.	-5	98	5	96	.	.	.
CCOC(=O)c1c(NC(=O)c2ccc(C)cc2)sc2c1CC(C)(C)NC2(C)C	.	30	107	-19	138*	119	11	109
O=C(NCc1cccnc1)c1ccc(Cn2cc(C(F)(F)F)ccc2=O)cc1	8	-32	69*[inhibitor]	11	81	97	0	97
COCC(COS(N)(=O)=O)Cc1ccccc1 (centres undefined)	0	4	105	.	139*	107	7	108
CC1(c2nnc(-c3ccc(F)cc3)o2)CC(c2ccc(F)cc2)=NO1 (centres undefined)	.	4	57	.	52	.	.	.
Cc1ccc(CN2CCN(Cc3ccco3)CC2)cc1	2	5	104	.	104	.	.	.
O=c1[nH]ncc(N/N=C\c2cccs2)c1Cl	-1	-8	98	-6	90	.	.	.
COc1ccc(C(=O)Nc2ccccc2C(=O)Nc2ccccc2C(=O)O)cc1	.	3	102	.	96	.	.	.
COc1cc(OC)c(OC)cc1/C=C1\CC(C)C/C(=C\c2cc(OC)c(OC)cc2OC)C1=O (centres undefined)	.	12	101	.	123	.	.	.
CCOC(=O)CNc1nc(Cl)nc(NC(C)(C)C)n1	18	2	130*	6	119	102	0	96
COc1ccc(C(CCNCc2ccc(N(C)C)cc2)c2ccccc2OC)cc1 (centres undefined)	.	22	108	.	148*	142	18	105
CCOc1ccccc1CN1CCC(n2nccc2NC(=O)CCCc2ccccc2)CC1	.	14	101	.	131	.	.	.
O=C(Cc1c[nH]c2ccccc12)N/N=C/c1ccc(F)cc1	-16	0	139*	14	103	101	-6	100
O=C(O)CC1(CC(=O)NCc2csc(-c3cccs3)n2)CCCCC1	9	-1	99	.	102	.	.	.
Cc1ccc(-c2cc(C(=O)Nc3nccs3)c3ccccc3n2)c(C)c1	9	0	152*	9	106	105	-6	101
CCOc1ccccc1C1c2cc3c(cc2OC(C)(N2CCCC2)C1C)OCO3 (centres undefined)	-12	.	.	.	.	.	.	.
Cn1c(N)c(C(=O)CSc2nnc(-c3ccccc3F)n2C2CC2)c(=O)n(C)c1=O	-9	0	99	6	96	.	.	.
COC(=O)N1C(=O)[C@](c2ccccc2)(C2CCCC2)N1C(=O)OC	19	30*	100	.	96	100	-4	98
O=C(c1cc(-c2ccccc2)nc2ccccc12)N1CCCC1	.	-3	103	.	102	.	.	.
COc1ccc(N2C(=O)/C(=C/c3cccs3)NC2=S)cc1	-2	0	141*	1	104	105	2	105
Nc1cc(=O)[nH]c(SCC(=O)Nc2cc([N+](=O)[O-])ccc2Cl)n1	.	4	138*	10	117	101	2	103
SMILES	Pf gametocyte	MEKK2mut PB1 HTS	MEKK3 PB1 HTS	Arbovirus inh	MEKK2 WT-MEK5	MEKK2wt confirm	MEKK2mut confirm	MEKK3-MEK5 inh
O=C1CC(c2ccccc2)CC(O)=C1C=NCCCN1CCOCC1 (centres undefined)	.	-11	81*[inhibitor]	5	89	100	-7	103
C#CCOCCOCCOCCNc1nc(N2CCN(C(=O)[C@H](CCCCN)n3cc([C@@H](N)CO)nn3)CC2)nc(N2CCN(C(=O)[C@H](Cc3cc4ccccc4[nH]3)n3cc([C@@H](N)Cc4ccc(O)cc4)nn3)CC2)n1	.	56*	108	0	190*	183	50	115
CNCCCN1c2ccccc2CCc2ccccc21	.	-2	98	-33	101	.	.	.
CN1CCN(S(=O)(=O)c2ccc3c(c2)NC(=O)C2CCCN32)CC1 (centres undefined)	.	0	108	12	102	.	.	.
c1ccc(Nc2nc(N3CCCC3)nc(N3CCOCC3)n2)cc1	.	-7	97	.	92	.	.	.
CCn1c(SCC(=O)NCC(=O)Nc2ccc(F)cc2)nnc1-c1cccs1	.	-21	0.0*[inhibitor]	-2	-4.0*[inhibitor]	109	9	105
CC(C)(C)NC(=O)NC(=O)COC(=O)c1ccc2c(c1)S(=O)(=O)N=C1CCCCCN12	-14	3	147*	-7	103	102	11	99
Cc1nn(Cc2ccccc2)c2ncccc12	.	-1	104	.	106	.	.	.
O=C1c2cccnc2C(Nc2ccc(Cl)cc2)N1Cc1cccs1 (centres undefined)	.	-16	75*[inhibitor]	1	54*[inhibitor]	108	7	104
COc1ccc(S(=O)(=O)NCC2CCC(C(=O)NCc3ccc(F)cc3)CC2)cc1 (centres undefined)	.	4	101	.	105	.	.	.
O=C(NCCC1=CCCCC1)c1cc(-c2ccncc2)nc2ccccc12	12	-4	98	-16	97	.	.	.
COC(C(=O)Nc1ccnn1C1CCN(Cc2ccc(CO)o2)CC1)c1ccccc1 (centres undefined)	.	1	100	.	99	.	.	.
CCN(CC)c1ccc(C=Nc2ccc(C#N)cc2)c(O)c1	-17	-36	101	-5	67*[inhibitor]	101	5	106
Cc1ccc(NC(=O)CC(NCC2CCCO2)C(=O)O)cc1C (centres undefined)	-13	2	102	1	104	.	.	.
COc1ccc(C2CC(=O)OC3=C2C(=O)CC(C)(C)C3)c(OC)c1 (centres undefined)	12	-2	69*[inhibitor]	4	80	93	1	96
COc1ccccc1C(=O)NCCc1c(C)[nH]c2c(C)ccc(F)c12	10	9	107	0	108	.	.	.
COc1cc(C(=O)NC(=S)Nc2ccc([N+](=O)[O-])cc2C)cc(OC)c1OC	.	1	97	-5	98	.	.	.
O=C1c2ccccc2NC2(CCCCC2)N1N=C1CCCCC1	-20	-1	75*[inhibitor]	-6	90	102	2	104
CNCC(=O)Nc1c(C)n[nH]c1C	12	1	148*	-8	108	113	11	106
CCN1CCN(Cc2ccc(NC(=O)c3ccc(C)c(NC(=O)c4cc(-c5ccc(Br)cc5)n[nH]4)c3)cc2C(F)(F)F)CC1	5	75*	109	.	150*	239*	126*	109
O=C(CSc1ncn[nH]1)c1ccc2c(c1)OCCO2	6	-7	77*[inhibitor]	26	87	106	4	105
